# Measurements: the supplement of paper PMC12350171
# Counter-ions that a name gives are not always drawn. Unmarked numbers belong to inactive results.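 How the source made its calls: active = normalised median growth AUC below 0.1 of DMSO control; inactive = AUC 0.1 or higher.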
# Test system: P. vulgatus WT
# Assay: growth AUC normalised to DMSO control (median) (fraction of control); higher = less growth inhibition, active = hit call of the paper
# Conditions: 20 µM
# Outline: (§1)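 Area under the growth curve, calculated by the trapezoidal rule up to entry into stationary phase, was normalised to vehicle wells on the same plate. Strains had been passaged twice overnight without oxygen and then grown in mGAM in 96-well plates from OD578 0.01, each with an approved-drug library compound at 20 μM in 1% DMSO. OD578 was read hourly over 24 h in an anaerobic incubator, and the median of three biological replicates is given.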
# 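Further: active when median AUC fell below 0.1.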
row,Compound,growth AUC normalised to DMSO control
1,C[C@]12CC[C@@H]3c4ccc(OS(=O)(=O)O)cc4CC[C@H]3[C@@H]1CCC2=O [Estropipate piperazine salt],0.983
2,CN(CCCCCCCCCCN(C)C(=O)Oc1cccc([N+](C)(C)C)c1)C(=O)Oc1cccc([N+](C)(C)C)c1 [Demecarium bromide],0.88
3,O=C(OCC(O)CO)c1ccccc1Nc1ccnc2cc(Cl)ccc12 (centres undefined) [Glafenine hydrochloride],0.995
4,NC(=O)c1cnccn1 [Pyrazinamide],0.993
5,COCCOC(=O)C1=C(C)NC(C)=C(C(=O)OC(C)C)C1c1cccc([N+](=O)[O-])c1 (centres undefined) [Nimodipine],1
6,Cn1c(=O)c2c(ncn2CCO)n(C)c1=O [Etofylline],1.02
7,CCN(CCCc1ccccc1)CCCc1ccccc1 [Alverine citrate salt],1.03
8,N=C(N)NC(=O)c1nc(Cl)c(N)nc1N [Amiloride hydrochloride dihydrate],1.04
9,CC(=C(CCO)SSCC1CCCO1)N(C=O)Cc1cnc(C)nc1N (stereo in doubt) [Fursultiamine hydrochloride],0.995
10,CC(=O)N[C@@H](CC(C)C)C(=O)O [N-Acetyl-L-leucine],0.997
11,OCCN1CCN(CCCN2c3ccccc3C=Cc3ccccc32)CC1 [Opipramol dihydrochloride],1.01
12,CC1(C)[C@@H](OC(=O)CCC(=O)O)CC[C@]2(C)[C@H]3C(=O)C=C4[C@@H]5C[C@@](C)(C(=O)O)CC[C@]5(C)CC[C@@]4(C)[C@]3(C)CC[C@@H]12 [Carbenoxolone disodium salt],0.976
13,CC(=O)O[C@]1(C(C)=O)CC[C@H]2[C@@H]3C=C(C)C4=CC(=O)CC[C@@H]4[C@H]3CC[C@@]21C [Nomegestrol acetate],1
14,Cc1ccccc1N1C(=O)c2cc(S(N)(=O)=O)c(Cl)cc2NC1C (centres undefined) [Metolazone],1
15,CCCOc1ccc(C(=O)OCCN(CC)CC)cc1N [Proparacaine hydrochloride],1.05
16,CN(N=O)C(=O)N[C@H]1C(O)O[C@H](CO)[C@@H](O)[C@@H]1O (mixture of isomers) [Streptozotocin],0.0778 (active)
17,CC(C[N+](C)(C)C)OC(N)=O (centres undefined) [Bethanechol chloride],0.997
18,CN(C)CCOC(c1ccccc1)c1ccccc1.Cn1c(=O)c2[nH]c(Cl)nc2n(C)c1=O [Dimenhydrinate],1
19,CC(=O)OCC(=O)[C@@]12N=C(C)O[C@@H]1C[C@H]1[C@@H]3CCC4=CC(=O)C=C[C@]4(C)[C@H]3[C@@H](O)C[C@@]12C [Deflazacort],1.01
20,C[C@H](CCC(=O)O)[C@H]1CC[C@H]2[C@@H]3[C@@H](O)C[C@@H]4C[C@H](O)CC[C@]4(C)[C@H]3CC[C@]12C [Urosiol],1.02
21,CCc1c2c(nc3ccc(OC(=O)N4CCC(N5CCCCC5)CC4)cc13)-c1cc3c(c(=O)n1C2)COC(=O)[C@]3(O)CC [Irinotecan hydrochloride trihydrate],1.1
22,Cc1ccc(S(=O)(=O)NC(=O)NN2CC3CCCC3C2)cc1 (centres undefined) [Gliclazide],1.02
23,CC(C(=O)O)c1ccc2c(c1)Cc1cccnc1O2 (centres undefined) [Pranoprofen],1.04
24,CC(=O)OCC(=O)[C@@]1(OC(C)=O)[C@@H](C)C[C@H]2[C@@H]3C[C@H](F)C4=CC(=O)C=C[C@]4(C)[C@@]3(F)[C@@H](O)C[C@@]21C [Diflorasone Diacetate],1.03
25,COc1ccc2c3c1O[C@H]1C[C@@H](O)C=C[C@@]31CCN(C)C2 [Galanthamine hydrobromide],1
26,CCN1CCCC1CNC(=O)c1cc(S(N)(=O)=O)ccc1OC (centres undefined) [Sulpiride],1.01
27,NS(=O)(=O)c1cc2c(cc1Cl)NC(CC1CCCC1)NS2(=O)=O (centres undefined) [Cyclopenthiazide],0.993
28,CN1CCN(C(c2ccccc2)c2ccc(Cl)cc2)CC1 (centres undefined) [Chlorcyclizine hydrochloride],0.963

# Test system: S. enterica typhimurium WT
# Assay: as above
# Conditions: 20 µM
# Outline: as §1
row,Compound,growth AUC normalised to DMSO control
1,O=C(NCC(O)CO)c1c(I)c(C(=O)NCC(O)CO)c(I)c(N(CCO)C(=O)CO)c1I (centres undefined) [Ioversol],1
2,CC(=O)CCCCn1c(=O)c2c(ncn2C)n(C)c1=O [Pentoxifylline],1
3,COC(=O)Nc1nc2cc(C(=O)c3ccc(F)cc3)ccc2[nH]1 [Flubendazol],1.01
4,CC(=O)N(CC(O)CO)c1c(I)c(C(=O)NCC(O)CO)c(I)c(C(=O)NCC(O)CO)c1I (centres undefined) [Iohexol],0.999
5,O=C(Nc1cccc2c(=O)cc(-c3nnn[nH]3)oc12)c1ccc(OCCCCc2ccccc2)cc1 [Pranlukast],1.01
6,Cc1cccc(C)c1NC(=O)C1CCCCN1C (centres undefined) [Mepivacaine hydrochloride],0.99
7,CCn1cc(C(=O)O)c(=O)c2cnc(N3CCCC3)nc21 [Piromidic acid],1.02
8,C[C@H](CCC(=O)O)[C@H]1CC[C@H]2[C@@H]3CC[C@@H]4C[C@H](O)CC[C@]4(C)[C@H]3CC[C@]12C [Lithocholic acid],1
9,CS(=O)(=O)c1ccc([C@@H](O)[C@@H](CO)NC(=O)C(Cl)Cl)cc1 [Thiamphenicol],0.509
10,COC(=O)C1=C(C)NC(C)=C(C(=O)OC(C)C)C1c1cccc2nonc12 (centres undefined) [Isradipine],1.02
11,NS(=O)(=O)c1cc2c(cc1C(F)(F)F)NCNS2(=O)=O [Hydroflumethiazide],1.01
12,CN(C)CCN(Cc1cccs1)c1ccccn1 [Methapyrilene hydrochloride],1
13,C[C@]12CC[C@@H]3c4ccc(OS(=O)(=O)O)cc4CC[C@H]3[C@@H]1CCC2=O [Estropipate piperazine salt],0.997
14,CN(CCCCCCCCCCN(C)C(=O)Oc1cccc([N+](C)(C)C)c1)C(=O)Oc1cccc([N+](C)(C)C)c1 [Demecarium bromide],0.991
15,O=C(OCC(O)CO)c1ccccc1Nc1ccnc2cc(Cl)ccc12 (centres undefined) [Glafenine hydrochloride],0.997
16,NC(=O)c1cnccn1 [Pyrazinamide],0.999
17,COCCOC(=O)C1=C(C)NC(C)=C(C(=O)OC(C)C)C1c1cccc([N+](=O)[O-])c1 (centres undefined) [Nimodipine],0.991
18,Cn1c(=O)c2c(ncn2CCO)n(C)c1=O [Etofylline],0.999

row,Compound,growth AUC normalised to DMSO control
1,CCN(CCCc1ccccc1)CCCc1ccccc1 [Alverine citrate salt],1
2,N=C(N)NC(=O)c1nc(Cl)c(N)nc1N [Amiloride hydrochloride dihydrate],0.982
3,CC(=C(CCO)SSCC1CCCO1)N(C=O)Cc1cnc(C)nc1N (stereo in doubt) [Fursultiamine hydrochloride],0.986
4,CC(=O)N[C@@H](CC(C)C)C(=O)O [N-Acetyl-L-leucine],0.999
5,OCCN1CCN(CCCN2c3ccccc3C=Cc3ccccc32)CC1 [Opipramol dihydrochloride],1
6,CC1(C)[C@@H](OC(=O)CCC(=O)O)CC[C@]2(C)[C@H]3C(=O)C=C4[C@@H]5C[C@@](C)(C(=O)O)CC[C@]5(C)CC[C@@]4(C)[C@]3(C)CC[C@@H]12 [Carbenoxolone disodium salt],0.997
7,CC(=O)O[C@]1(C(C)=O)CC[C@H]2[C@@H]3C=C(C)C4=CC(=O)CC[C@@H]4[C@H]3CC[C@@]21C [Nomegestrol acetate],1.03
8,Cc1ccccc1N1C(=O)c2cc(S(N)(=O)=O)c(Cl)cc2NC1C (centres undefined) [Metolazone],1.02
9,CCCOc1ccc(C(=O)OCCN(CC)CC)cc1N [Proparacaine hydrochloride],1.01
10,CN(N=O)C(=O)N[C@H]1C(O)O[C@H](CO)[C@@H](O)[C@@H]1O (mixture of isomers) [Streptozotocin],0.725
11,CC(C[N+](C)(C)C)OC(N)=O (centres undefined) [Bethanechol chloride],1
12,CN(C)CCOC(c1ccccc1)c1ccccc1.Cn1c(=O)c2[nH]c(Cl)nc2n(C)c1=O [Dimenhydrinate],0.988
13,CC(=O)OCC(=O)[C@@]12N=C(C)O[C@@H]1C[C@H]1[C@@H]3CCC4=CC(=O)C=C[C@]4(C)[C@H]3[C@@H](O)C[C@@]12C [Deflazacort],0.994
14,C[C@H](CCC(=O)O)[C@H]1CC[C@H]2[C@@H]3[C@@H](O)C[C@@H]4C[C@H](O)CC[C@]4(C)[C@H]3CC[C@]12C [Urosiol],1
15,CCc1c2c(nc3ccc(OC(=O)N4CCC(N5CCCCC5)CC4)cc13)-c1cc3c(c(=O)n1C2)COC(=O)[C@]3(O)CC [Irinotecan hydrochloride trihydrate],1
16,Cc1ccc(S(=O)(=O)NC(=O)NN2CC3CCCC3C2)cc1 (centres undefined) [Gliclazide],1
17,CC(C(=O)O)c1ccc2c(c1)Cc1cccnc1O2 (centres undefined) [Pranoprofen],1.01
18,CC(=O)OCC(=O)[C@@]1(OC(C)=O)[C@@H](C)C[C@H]2[C@@H]3C[C@H](F)C4=CC(=O)C=C[C@]4(C)[C@@]3(F)[C@@H](O)C[C@@]21C [Diflorasone Diacetate],0.997
